Type in all cases: functional
For assay [1], the system named is Plasmodium falciparum. Briefly: GSK_TCMDC: Inhibition of Plasmodium falciparum 3D7 in whole red blood cells, using parasite LDH activity as an index of growth. Test compounds present at 2uM.
For assay [2], the system named is Plasmodium falciparum. Briefly: GSK_TCMDC: Inhibition of Plasmodium falciparum Dd2 in whole red blood cells, using parasite LDH activity as an index of growth. Test compounds present at 2uM.
The subject of a further assay is HepG2. In words: GSK_TCMDC: Percent inhibition of human HepG2 cell line. Test compounds present at 10uM.

Take `CCCCCCNC(=O)C(N)CCCC(N)C(=O)NCCCCCC.Cc1ccc(S(=O)(=O)O)cc1` (stereo not given): the Inhibition came out at 99% in the assay with Plasmodium falciparum [1], 0% with Plasmodium falciparum [2] and 0% in the assay on HepG2.

In the case of `COc1ccc(-c2c(-c3ccc(OCc4ccccc4)cc3O)n[nH]c2C(F)(F)F)cc1`, the Inhibition in the assay with Plasmodium falciparum [1] was 93%; in the assay on Plasmodium falciparum [2] it was 57%; in the assay on HepG2, 49%.

Consider `CCCCCCCCS(=O)(=O)NCCCC1CCN(CCCCCNC(=O)C=Cc2ccc(Cl)c(Cl)c2)CC1`, for which the Inhibition in the assay on Plasmodium falciparum [1] turned out to be 91%; in the assay with Plasmodium falciparum [2] it was 26%; in the assay on HepG2, 100%.

In the case of `O=C(COc1ccccc1Cl)N1CCc2cc3nccc(N4CCN5CCC[C@H]5C4)c3cc21`, the Inhibition with Plasmodium falciparum [1] came out at 91%; in the assay on Plasmodium falciparum [2], 99%; in the assay on HepG2, 4%.

As for `COc1cc(C(C)C)nc2ccc(NC(=O)c3ccc(C(=O)Nc4ccc5nc(C(C)C)cc(OC)c5c4)cc3)cc12`, the results for the Inhibition in the assay with Plasmodium falciparum [1], with Plasmodium falciparum [2] and in the assay on HepG2 were 95%, 72% and 39%, respectively.

Consider `Nc1cc(-c2ccc3ccccc3c2)nc2ccccc12`, for which the Inhibition in the assay on Plasmodium falciparum [1] is 99%; with Plasmodium falciparum [2], 52%; in the assay with HepG2 it was 19%.

In the case of `CC(C)CNCc1cccc(-c2ccccc2CN(C(=O)NCCc2ccccc2)C2CCN(Cc3ccccc3)CC2)c1.O=C(O)C(F)(F)F`, the results for the Inhibition in the assay with Plasmodium falciparum [1], in the assay with Plasmodium falciparum [2] and with HepG2 were 89%, 82% and 42%, respectively.

In the case of `C#CCCOc1ccc2ccccc2c1CNCCCCCCNCc1c(OCCC#C)ccc2ccccc12`, the Inhibition with Plasmodium falciparum [1] stood at 100%; in the assay on Plasmodium falciparum [2] it was 65%; in the assay with HepG2, 100%.

For `O=C(NCCCCN1CCC(c2cccc3ccccc23)CC1)c1ccc(NC(=O)c2ccc(Cl)cc2)cc1`, the Inhibition with Plasmodium falciparum [1] came out at 99%; with Plasmodium falciparum [2], 39%; in the assay on HepG2, 20%.

In the case of `Cl.O=C1COc2ccc(S(=O)(=O)N3CCC[C@@H]3CCN3CCC(c4c[nH]c5cnccc45)CC3)cc2N1`, the results for the Inhibition in the assay on Plasmodium falciparum [1], in the assay on Plasmodium falciparum [2] and in the assay on HepG2 were 100%, 6% and 0%, respectively.

With `CC(=O)N1c2ccccc2C(C)=CC1(C)C`, the results for the Inhibition in the assay on Plasmodium falciparum [1], with Plasmodium falciparum [2] and in the assay with HepG2 were 97%, 11% and 3%, respectively.

For `CNC(=O)c1cc(NCCCNCc2ccc(Cl)c(C(F)(F)F)c2)nc2ccccc12.Cl`, the Inhibition was determined as 91% in the assay on Plasmodium falciparum [1], 7% in the assay on Plasmodium falciparum [2] and 25% in the assay with HepG2.

Turning to `COc1cccc(NC(=O)Nc2cc(-c3ccc4[nH]ncc4c3)cc3c2CNC3=O)c1`, the results for the Inhibition in the assay on Plasmodium falciparum [1], in the assay on Plasmodium falciparum [2] and with HepG2 were 98%, 100% and 3%, respectively.

On to `COc1ccccc1CCN1CCC(CN(C)Cc2ccc(O)c(Cl)c2)CC1`, for which the Inhibition in the assay with Plasmodium falciparum [1] is listed as 100%; in the assay with Plasmodium falciparum [2] it was 52%; with HepG2, 19%.

On to `COc1ccc(CNC2CCN(C)CC2)cc1-c1ccc(S(=O)(=O)NCCc2ccccn2)c(C)c1.O=C(O)C(F)(F)F`, for which the Inhibition was 96% in the assay on Plasmodium falciparum [1], 91% in the assay with Plasmodium falciparum [2] and 7% in the assay on HepG2.

In the case of `O=C(Nc1ccsc1)Nc1cccc(-c2cccc(-c3nc4cc(F)ccc4[nH]3)c2)c1`, the Inhibition in the assay with Plasmodium falciparum [1] came to 100%; with Plasmodium falciparum [2], 41%; in the assay on HepG2 it was 46%.

In the case of `CCCN1CCN(Cc2ccc(C(=O)Nc3ccc(Cl)cc3)cc2)CC1.O=C(O)C(F)(F)F`, the Inhibition in the assay with Plasmodium falciparum [1] is given as 94%; in the assay with Plasmodium falciparum [2], 14%; with HepG2, 48%.

With `CS(=O)(=O)c1ccc(CNCc2ccc(-c3cccc(-c4nc5cc(C(F)(F)F)ccc5[nH]4)c3)cc2)cc1.O=C(O)C(F)(F)F`, the figures for the Inhibition in the assay with Plasmodium falciparum [1], in the assay on Plasmodium falciparum [2] and in the assay on HepG2 were 100%, 100% and 54%, respectively.

Take `Cc1c(-c2ccc(C(=O)NC3CC(C)(C)NC(C)(C)C3)cc2)[nH]c2cc(Cl)c(Cl)cc12`: the Inhibition in the assay on Plasmodium falciparum [1] worked out at 98%; with Plasmodium falciparum [2], 68%; in the assay with HepG2, 34%.

Regarding `CS(=O)(=O)Nc1cccc(-c2cnc3[nH]cc(-c4ccc(C(=O)O)c(F)c4)c3c2)c1`, the values for the Inhibition in the assay on Plasmodium falciparum [1], with Plasmodium falciparum [2] and with HepG2 were 99%, 76% and 27%, respectively.

`C[C@H](NC(=O)c1c(CN2CCN(C(=O)C(C)(C)C)CC2)c(-c2cccs2)nc2ccccc12)C1CCCCC1`: the Inhibition in the assay on Plasmodium falciparum [1] came out at 89%; in the assay with Plasmodium falciparum [2], 62%; in the assay with HepG2, 2%.

For the molecule `Cl.Nc1ccc2c(N)c3ccccc3nc2c1`, the Inhibition with Plasmodium falciparum [1] is 93%; in the assay with Plasmodium falciparum [2], 74%; in the assay with HepG2, 20%.

As to `CCc1cn2c3c(cc(C(=O)N[C@@H](Cc4ccccc4)[C@H](O)CNC(C)(C)c4cccc(OC)c4)cc13)N(C)S(=O)(=O)C2.O=CO`, the Inhibition in the assay on Plasmodium falciparum [1] is recorded as 98%; in the assay with Plasmodium falciparum [2], 99%; with HepG2, 27%.

On to `O=C(NC1CCN(c2ccnc3ccccc23)C1)c1ccc(OC(F)(F)F)cc1.O=C(O)C(F)(F)F` (stereo not given), for which the Inhibition is 89% in the assay with Plasmodium falciparum [1], 68% with Plasmodium falciparum [2] and 35% in the assay on HepG2.

With `CC1CN(Cc2ccc(-c3ccc(-c4nc5cc(F)ccc5[nH]4)s3)cc2)CC(C)O1.O=C(O)C(F)(F)F` (stereo not given), the Inhibition in the assay with Plasmodium falciparum [1] is reported as 88%; with Plasmodium falciparum [2] it was 89%; in the assay with HepG2, 35%.

Turning to `O=C(Nc1ccc(CN2CCOCC2)cc1)c1ccc(-c2ccc(Br)cc2)o1`, the Inhibition in the assay on Plasmodium falciparum [1] is listed as 92%; in the assay on Plasmodium falciparum [2], 0%; with HepG2, 3%.

For `CC(C)N1CCN(c2ccc(OCCCCN3CCN(c4cccc(Cl)c4Cl)CC3)c(C(F)(F)F)c2)CC1.Cl`, the Inhibition in the assay on Plasmodium falciparum [1] was found to be 100%; with Plasmodium falciparum [2], 28%; with HepG2 it was 64%.

On to `Br.CC1(C)NC(N)=NC(=N)N1OCCCO`, for which the Inhibition is recorded as 96% in the assay with Plasmodium falciparum [1], 0% in the assay with Plasmodium falciparum [2] and 27% in the assay on HepG2.

For the molecule `CCCCCCn1c(Sc2ccc(C#N)c([N+](=O)[O-])c2)nnc1-c1ccccc1`, the values for the Inhibition in the assay on Plasmodium falciparum [1], in the assay with Plasmodium falciparum [2] and with HepG2 were 97%, 41% and 23%, respectively.

`COc1ccc2[nH]c(C)cc(=NN=Cc3ccccc3F)c2c1`: the Inhibition in the assay with Plasmodium falciparum [1] is given as 100%; in the assay on Plasmodium falciparum [2], 100%; in the assay with HepG2 it was 3%.

A word on the Inhibition: it is the relative decrease from the control value, in per cent. Lower therefore signals a weak effect.
